From PubChem BioAssay AID1117319 (Southern Research Institute, 2015)
Several values for one entry are separate records, joined by “and”; a condition that tells them apart may be missing. Identical values can stand only once. Screen size: about 260,000 compounds; about 1,500 (0.58%) were called active. Inconclusive results (about 5%) are left out.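 Rule for the calls: active = inhibition above a set limit at one or more doses, reproduced on every date tested; inconclusive = results disagree between test dates, or hit never tested in dose response; inactive = the rest.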 Not all results are given here. Measured potencies and affinities stand elsewhere.

Target: Virion infectivity factor (Human immunodeficiency virus type 1 group M subtype B (isolate BH10)) + Virion infectivity factor (Human immunodeficiency virus type 1 group M subtype B (isolate BRU/LAI)) + Virion infectivity factor (Human immunodeficiency virus type 1 group M subtype B (isolate PCV12)) + Virion infectivity factor (Human immunodeficiency virus type 1 group M subtype B (isolate HXB2)) + DNA dC->dU-editing enzyme APOBEC-3G (Homo sapiens) (UniProt P69720+P69721+P69722+P69723+Q9HC16)
Test: HIV-1 Vif–A3G interaction blockers – biochemical, TR-FRET, GST-Vif 1-94, biotin-A3G peptide, dose response retest, primary screen (AID 1117319);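 note: Vif residues 1-94 fused to GST binding biotinylated APOBEC3G peptide 110-148; 0% = full assay without inhibitor and 100% = GST in place of GST-Vif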
Settings: TR-FRET GST-Vif / biotin-A3G peptide binding; stronger effect = higher value

inhibition, inactive:
CCCN1CCc2c(sc(NC(=O)CCS(=O)(=O)c3ccccc3)c2C(N)=O)C1 0.13%
CCOC(NC(=O)c1ccccc1)C(NC(=O)c1ccccc1)OCC (configuration not stated) -1.18%
COc1ccccc1CC(O)CC1c2c(cc3c(c2OC)OCO3)CCN1C (configuration not stated) -0.54%
CC(=O)c1cc(C)ccc1OC(=O)c1cccc2nc(C)oc12 3.65%
COC(=O)c1ccccc1N=Nc1c(C)n[nH]c1C -7.02%
COC(=O)CN1C(=O)C2(OCCCO2)c2cc(Br)ccc21 -2.05% and -8.37%
CN1CCN(C(=O)c2cc3c(C(F)(F)F)nn(C)c3s2)CC1 6.37%
O=C(COc1ccc(Cl)cc1Cl)N(Cc1ccco1)C1CCS(=O)(=O)C1 (configuration not stated) -2.82%
O=C(Cc1c(F)cccc1Cl)N1CCN(S(=O)(=O)c2cccc(F)c2)CC1 -1.72%
O=C(O)C1CC=CCC1C(=O)N1CCc2ccccc21 (configuration not stated) 23.4%
O=C(C1CCCCC1)N1CCc2ccccc21 3.73%
CCN(CC)S(=O)(=O)c1ccc(OCC(=O)NC(=O)Cc2ccccc2)c([N+](=O)[O-])c1 1.51%
O=C(c1ccccc1)c1ccc(OCCO)cc1 -4%
C=C(c1ccc(OC)cc1)c1ccc(OC)cc1 13.2%
CC1(C)CC(=O)C(C=NCCCN2CCOCC2)=C(O)C1 -5.25%
CCc1cc2ccc(OC)cc2nc1SCC(=O)NNC(=O)c1ccco1 -10%
Cc1ccc(NC(=S)N(CCCN2CCOCC2)Cc2ccco2)cc1C -0.03%
CN(C)c1ccc(/C=C2\C(=N)N3C(=NC2=O)Sc2cc(S(C)(=O)=O)ccc23)cc1 -44.5%
COc1ccc(/C=C2/C(=N)N3C(=NC2=O)Sc2cc(S(C)(=O)=O)ccc23)cc1OC -1.27%
O=C(NCc1nnc(SCC(=O)N2CCc3ccccc32)o1)c1ccco1 1.79%
Cc1cccc(NCC(=O)N/N=C\c2c[nH]c3ccccc23)c1 21.4%
Cc1nc(N)sc1C(=O)N/N=C/c1cccnc1 3.64%
Cc1cccc(Nc2ncc3c(n2)CC(c2ccco2)CC3=O)c1 (configuration not stated) 3.03%
Cc1ccc(Nc2ncc3c(n2)CC(c2ccco2)CC3=O)c(C)c1 (configuration not stated) 18.1%
CCC(=O)Nc1ncc2c(n1)CC(c1ccco1)CC2=O (configuration not stated) 31.8%
O=C(CSc1nnnn1-c1ccccc1)Nc1ncc2c(n1)CC(c1ccccc1)CC2=O (configuration not stated) 2.52%
CC(C(=O)NC1=NCCS1)(C(F)(F)F)C(F)(F)F -4.2%
COc1ccc(CCNC(=O)CCCc2ccccc2)cc1OC 1%
Cc1ccc(C)c(OCC(=O)Nn2c(C)nc3ccccc3c2=O)c1 -5.76%
C=CCn1c(C)c(C(C)=O)c(N2CCCC2)nc1=S 1.72%
C=CCn1c(C)c(C(C)=O)c(N2CCOCC2)nc1=S 5.16%
O=C(NCC1CCCO1)c1ccc2nc(N3CCCCC3)sc2c1 (configuration not stated) 1.36%
CC(Oc1ccc(Br)cc1)C(=O)Nc1ccncc1 (configuration not stated) -0.96%
COc1ccc(CNC(=O)c2cc(=O)c3ccccc3o2)cc1 4.03%
O=C(NNc1nc2c(F)cccc2s1)c1cc(=O)c2ccccc2o1 21.6%
O=S(=O)(c1cccc(F)c1)N1CCN(C(=S)NCc2ccccc2)CC1 -4.04%
O=C(OCc1csc(-c2ccccc2)n1)c1ccc(O)cc1 -8.63%
O=C1c2ccccc2C(=O)N1CCCCON1C(=O)c2ccccc2C1=O -9.96%
O=C1c2ccccc2C(=O)N1CCCON1C(=O)c2ccccc2C1=O -6.06%
CCC(C)NC(=O)C(Cc1ccccc1)NS(=O)(=O)c1ccc2c(c1)CCC(=O)N2 (configuration not stated) -0.93%
CCC(=O)NCc1c(Cl)cccc1-n1cccc1 -0.31%
CC(C)=CC(=O)NCc1c(Cl)cccc1-n1cccc1 -7.14%
CC(C)(C)c1cc(CCC(=O)N2CCNCC2)c(C(C)(C)C)cc1O -5.87%
Cc1ccc(S(=O)(=O)N2CCN(C(=O)c3cccc(-n4cccc4)c3)CC2)cc1 13.6%
O=C(c1cccc(-n2cccc2)c1)N1CCN(S(=O)(=O)c2ccccc2Br)CC1 -0.78%
CCc1cccc2c(SCC(=O)NCC3CCCO3)nc(-c3ccc(F)cc3)nc12 (configuration not stated) -2.63%
O=C(NCCn1cc(SCc2ccccc2F)c2ccccc21)c1c(F)cccc1F 23.7%
CCN(CC)c1ccc(/C=N/N2C(=O)c3ccccc3C2=O)cc1 0.19%
CSc1ccc(/C=N/n2c(C)cc(C)cc2=O)cc1 -2.42%
CC(C(=O)OCC(=O)N(C)C1(C#N)CCCCC1)N1C(=O)c2ccccc2C1=O (configuration not stated) -0.19%
O=C1c2ccccc2CC1Sc1nnc(-c2ccncc2)o1 (configuration not stated) 8.68%
Fc1ccc(CSc2nnc(-c3ccccn3)o2)cc1 -5.79%
COc1ccc(N=C2SC(C(=O)Nc3ccc(C(=O)O)cc3)CC(=O)N2Cc2cccs2)cc1 (configuration not stated) -11.4%
Cc1ccc(C)c(NC(=O)C2CCN(S(=O)(=O)c3ccc4c(c3)NC(=O)CO4)CC2)c1 -1.93%
COc1ccc(C(=O)CSc2nnc(-c3ccco3)n2C)cc1 7.51%
Cc1ccc(C(=O)CSc2nnc(-c3ccco3)n2C)cc1 11.4%
O=C(OC(C(=O)NCc1ccco1)c1ccc(Cl)cc1)c1cccs1 (configuration not stated) 4.09%
CC(C)(C)NC(=O)C(c1ccc(O)cc1)N(C(=O)CCC(=O)Nc1ccccn1)c1ccc(F)cc1 (configuration not stated) 16.4%
O=C(Nc1ccc2nsnc2c1)N1CCCCCC1 21.1%
CCOC(=O)C1CCN(C(=O)Nc2ccc3nccnc3c2)CC1 -4.96%
Cc1nc2ccc(NC(=O)N3CCCCC3)cc2nc1C 1.22%
CCOC(=O)C1CCN(C(=O)Nc2ccc3nc(C)c(C)nc3c2)CC1 8.59%
